Rows were chosen to be rich in hits. Some 6.9% of all compounds tested hit in one or more screens of this group.
JMJD2A Tudor: blocks the human JMJD2A Tudor domain | actives 4.4% (n = 390,000) | AlphaScreen JMJD2A-Tudor / H3K4me3 peptide binding | AID 504339 | O75164 | Potency, µM (doses to about 114 µM), for inactives: top-dose activity change, negative = inhibition, hits mostly inhibitors; also: potency is read from the fitted curve at half-maximal effect; % is scaled to controls: 0 for no effect and ±100 for the full control effect; nearly all actives have a fitted effect of over 50% in size
PLK1 PBD inh: PLK1 (human) polo-box domain binding inhibition | P53350 | Plk1 PBD binding of FITC phosphopeptide, fluorescence polarization | Potency, µM, for the others: max response, negative = inhibition, hits mostly inhibitors | actives 2.8% (n = 360,000) | AID 720504; also: potency is read from the fitted curve at half-maximal effect; series mostly up to about 57 µM; % is scaled to controls: 0 for no effect and ±100 for the full control effect; nearly all actives have a fitted effect of over 65% in size
VDR inh: blocks the human vitamin D receptor. Potency, µM, for inactives: max response, negative = inhibition, hits mostly inhibitors. actives 0.93% (n = 400,000). VDR-SRC2-3 peptide fluorescence polarization, 2 h; also: potency is read from the fitted curve at half-maximal effect; % is scaled to controls: 0 for no effect and ±100 for the full control effect
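Signal is fluorescence polarization, reporting how far test compounds block the interaction of VDR with the SRC2-3 coregulator peptide after a 2 h room-temperature incubation.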
HP1b binding inh: HP1-beta chromodomain-methylated histone interaction inhibition. P83916. AlphaScreen HP1-beta / biotin-H3K9me3 peptide binding. Potency, µM (series often up to 114 µM), for the others: top-dose activity change, negative = inhibition, actives largely listed as inhibitors. actives 0.56% (n = 390,000); also: potency is read from the fitted curve at half-maximal effect; nearly all actives have a fitted effect of over 70% in size
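AlphaScreen: HP1-beta (50 nM) preformed 30 min with biotin-H3(1-18)K9me3 peptide (50 nM) in PBS pH 7.4, 0.01% Tween-20. Compound added for 30 min at RT, then streptavidin donor/nickel chelate acceptor beads (10 ug/mL) for 30 min.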
L3MBTL1 inh: L3MBTL1 (human) inhibition | Q9Y468 | AlphaScreen L3MBTL1–H3K9me1 peptide binding | Potency, µM (highest dose often 57.1 µM), for inactives: top-dose activity, negative = inhibition, hits mostly inhibitors | actives 0.66% (n = 230,000) | AID 485360; also: potency is read from the fitted curve at half-maximal effect; % is scaled to controls: 0 for no effect and ±100 for the full control effect; nearly all actives have a fitted effect of over 60% in size
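Displacement of a biotinylated histone H3(1-15) peptide monomethylated at Lys9 (75 nM) from L3MBTL1 (50 nM) was measured by AlphaScreen after a 30 min room-temperature compound incubation; cefsulodin titration served as intraplate control.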
BAZ2B block: BAZ2B (human) inhibition; actives 4.4% (n = 360,000); Potency, µM (doses to about 114 µM), for inactives: at the highest dose activity change, negative = inhibition, usual class: inhibitors; Q9UIF8; AlphaScreen BAZ2B-H3K14Ac peptide displacement; also: potency is read from the fitted curve at half-maximal effect; % is scaled to controls: 0 for no effect and ±100 for the full control effect; nearly all actives have a fitted effect of over 60% in size
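AlphaScreen luminescence quantifies BAZ2B engagement of H3K14Ac peptide; the protein and biotinylated peptide are both at 50 nM final, buffer PBS pH 7.4 with 0.01% Tween-20, all steps at room temperature.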
JMJD2E inh: JMJD2E (human) demethylase inhibition, confirmation; shares compounds with JMJD2A Tudor; actives 93% (n = 140); Recombinant JMJD2E, FDH-coupled NADH fluorescence (FDH is formaldehyde dehydrogenase); AID 2677; Potency, µM (top dose mostly 56.8 µM), for inactives: top-dose activity change, negative = inhibition, usual class: inhibitors
FDH counter: FDH (Pseudomonas putida) inhibition counter-screen; shares compounds with JMJD2A Tudor; FDH enzyme assay, NADH fluorescence kinetic; Potency, µM (highest dose often 56.7 µM), inactives show at the highest dose activity, negative = inhibition, usual class: inhibitors; actives 10% (n = 140)
JMJD2E MS inh: blocks demethylation by human JMJD2E in a MALDI-TOF-MS assay; shares compounds with JMJD2A Tudor; recombinant JMJD2E demethylation, MALDI-TOF-MS; Potency, µM, actives largely listed as inhibitors; actives 90% (n = 45);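 active = compounds whose IC50 for blocking JMJD2E demethylation is below 100 µM; inconclusive = dose dependent effect but IC50 above 100 µM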
G9a confirm: inhibits human G9a histone lysine methyltransferase, hit confirmation; Potency, µM, hits mostly inhibitors; shares compounds with JMJD2A Tudor; actives 89% (n = 370); AID 588344; G9a H3K9 monomethylation, AlphaScreen, 2 h; also: potency is read from the fitted curve at half-maximal effect; nearly all actives have a fitted effect of over 65% in size
RGS4 confirm: confirmation of human RGS4 inhibitors; RGS4 GAP activity, Transcreener GDP fluorescence polarization; AID 602388; Potency, µM, hits mostly inhibitors; actives 80% (n = 25); shares compounds with JMJD2A Tudor
Numbers without * were called inactive; ? = inconclusive; . = not tested or not shown; [ ] = another dose, or the depositor's remark. Unless noted, calls follow the shape of the dose curve; as a rule, active = well fitted curve in the direction sought with a large enough effect; inconclusive = small, poorly fitted or top-dose-only effect, or another doubt; inactive = no such curve, though single readings can be large; an effect the other way counts as inactive or inconclusive.

SMILES	JMJD2A Tudor	PLK1 PBD inh	VDR inh	HP1b binding inh	L3MBTL1 inh	BAZ2B block	G9a confirm	others
CCn1c2ccccc2c2cc(CN3CCN(Cc4cc(OC)c(O)c(OC)c4)CC3)ccc21	11µM*	.	-15%	?	.	22µM*	18*
CCN(CC)c1ccc(NC(=O)COC(=O)Cc2ccsc2)cc1	50µM*	-3%	-27%	?	?	45µM*	6.3*
O=C(CSc1nc2ccccc2n1CCc1ccccc1)N1CCOCC1	-3%	6%	0%	39%	-12%	6%	.
Oc1ccc2ccccc2c1CNc1cnc2ccccc2c1	?	3.4µM*	-46%	-12%	.	?	0.5*
COc1ccc(C(=O)CCC(=O)Nc2cc(C)ccc2C)cc1	-6%	.	8%	26%	.	-2%	.
CCC12CN3CC(C)(CN(C1)C3c1ccc(O)cc1O)C2=O (stereo not drawn)	-13%	.	-9%	13%	.	-16%	.
COC(=O)c1ccc(OCCOc2ccccc2)cc1	17%	-13%	-6%	46%	.	5%	.
COCc1nnc(NC(=O)c2ccc(S(=O)(=O)N3CCCc4ccccc43)cc2)o1	-18%	-12%	-6%	8%	57%	?	.
CCOc1cc(CNc2cccc3[nH]c(C)nc23)ccc1OC	?	-12%	16%	11%	.	?	.
CN(C(=O)c1ccc2c(c1)N(Cc1cccc(Cl)c1)C(=O)c1ccccc1S2(=O)=O)C1CCCCC1	-18%	.	16%	11%	.	1%	.
COc1ccc2nc(NC(=O)CSc3nc(C)cc(=O)[nH]3)sc2c1	13%[57.1 µM]	-29%	4%	11%	.	-20%	25*
CCc1ccccc1NC(=O)CN(C)Cc1c(O)ccc2ccccc12	56µM*	12µM*	?	?	.	?	0.4*
CC(C)C[C@H](NC(=O)CNC(=O)[C@@H]1CCCN1C(=O)[C@H](CCCNC(=N)N)NC(=O)[C@H](CC(=O)O)NC(=O)[C@@H](NC(=O)[C@H](CC(N)=O)NC(=O)[C@@H](NC(=O)[C@H](CC(=O)O)NC(=O)CNC(=O)[C@@H](NC(=O)[C@@H](NC(=O)[C@H](C)NC(=O)[C@@H](N)CCC(N)=O)[C@@H](C)O)C(C)C)C(C)C)[C@@H](C)O)C(=O)N[C@@H](CC(C)C)C(=O)N[C@@H](CC(=O)O)C(=O)N[C@@H](CC(C)C)C(=O)N[C@@H](CCCCN)C(=O)O	.	.	3%	.	.	.	.
O=c1[nH]c2cc3c(cc2cc1CN(Cc1cccs1)Cc1nnnn1Cc1ccco1)OCCO3	?	?	?	-24%	?	.	.	RGS4 confirm=9.5*
Cc1ccc(N2NC3(CCN(C(N)=O)CC3)NC2=O)cc1	-17%	-4%	-15%	31%	4%	-19%	40*
COC(=O)Cc1sc(-c2ccccn2)nc1-c1ccccc1	-26%	4.7µM*	25µM*	?	15%	10%	5*
CC1CCCN(Cc2c(O)ccc3c(=O)c(-c4ccc(Cl)cc4)c(C(F)(F)F)oc23)C1 (stereo not drawn)	-24%	.	0%	12%	.	-15%	.
CCCc1nc2ccc(C)cn2c1Cc1ccc(C)cc1	.	-12%	.	.	.	.	.
CCN(CC)c1ccc(NC(=O)c2ccc(Br)o2)cc1	45µM*	-2%	-7%	?	?	50µM*	7.1*
Oc1ccc(COCc2ccccc2)c2cccnc12	?	-27%	3%	45%	8.9µM*	28µM*	.	JMJD2E inh=23µM*;FDH counter=-36%;JMJD2E MS inh=25*
Oc1ccccc1C=NC1=NN(c2cccc(C(F)(F)F)c2)CC1	?	-5%	-1%	-5%	?	?	0.8*
Fc1cccc(Cc2c(-c3cccc(Cl)c3)nc3ccc(Cl)cn23)c1	.	-17%	.	.	.	.	.
COc1ccccc1CN(C)CC(=O)Nc1cccc2ccccc12	-5%	6%	3%	19%	.	2%	.
CCn1c(SCC(=O)Nc2sc3c(c2C#N)CCCC3)nnc1-c1ccco1	-12%	-15%	-11%	60%	.	5%	28*
Oc1c(CN2CCOCC2)ccc2ccccc12	?	24µM*	?	-31%	-12%	-36%	1.3*
SMILES	JMJD2A Tudor	PLK1 PBD inh	VDR inh	HP1b binding inh	L3MBTL1 inh	BAZ2B block	G9a confirm	others
CCOc1cc(CNc2ccccc2SC)ccc1O	.	.	.	.	.	56µM*	8*
CCn1c2ccccc2c2cc(CN3CCN(Cc4ccc(Cl)cc4)CC3)ccc21	7.9µM*	.	2%	?	.	16µM*	22*
Cc1ccc(C)c(S(=O)(=O)N2CCN(Cc3ccc(O)c4ncccc34)CC2)c1	-14%	-4%	-8%	32%	?	.	.	JMJD2E inh=35µM*;FDH counter=?
COc1ccc(C(=O)Nc2ccc(N3CCCC3)cc2)cc1	-4%[11.4 µM]	?	-7%	?	.	-38%	1.3*
Cc1nc2nc(C)c(CCC(=O)NCCc3ccccc3)c(C)n2n1	-17%	.	-20%	16%	.	-5%	.
O=C(Nc1cc(S(=O)(=O)N2CCOCC2)ccc1N1CCCCC1)c1ccccc1	-21%	3%	-12%	22%	5%	-1%	.
COCC(=O)Nc1ccc(N(C)C)cc1	-11%	-4%	5%	27%	7%[11.4 µM]	3%	3.2*
O=C(Nc1ccc(Cl)c(C(F)(F)F)c1)C1CCN(S(=O)(=O)c2cccc3nonc23)CC1	-23%	.	-1%	1%	.	-3%	.
CCCCNc1cc(NC(C)=O)cc2cc(OC)c(OC)cc12	?	-14%	13%	-15%	-9%	-36%	.
C/C=C\C=C/C(=O)Nc1cccc(C2=NOC3(C2)C[C@@H](C(N)=O)N(C(=O)C2(C)CC2)C3)c1 (stereo partly drawn)	?	-27%	?	-33%	.	-5%	.
O=C(COc1ccc(Cl)cc1)Nc1nnc(S(=O)(=O)N2CCc3ccccc32)s1	?	.	-1%	-9%	.	?	45*
COc1ccc(-c2cc(C(F)(F)F)nc(SCC(=O)NCCCN3CCOCC3)n2)cc1	-5%	-12%	-13%	48%	9%	-3%	.
CN(C)c1ccc(NC(=O)COC(=O)CCC(=O)c2ccc(F)cc2)cc1	?	1%	-14%	-2%	.	?	7.1*

Source: PubChem (National Center for Advancing Translational Sciences (NCATS))
